The structures appear in SMILES notation. This is part of a sample that, as a whole, favours compounds with a hit. Of some 83,000 tested, about 20% had one in any assay.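 Each cell line was grown in a 96-well plate and treated with one concentration of compound for 48 hours. Values below 10 were considered active.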 A number with no mark means an inactive call. Calls of active or inactive are those of the source.

Common to all, as to test: NCI-60 one-dose screen, 48 h (100 = growth as untreated, 0 = no growth, -100 = all killed)
Conditions in all cases: 10 µM

For assay [1], the system named is NCI-H23 lung.
The subject of assay [2] is NCI-H226 lung.
In assay [3] the test system is HOP-62 NSCLC.
Assay [4] relates to NCI-H460 lung.
Assay [5] has as its system HOP-92 NSCLC.
Assay [6] has as its system NCI-H522 lung.
Assay [7] relates to A549/ATCC NSCLC.
The test system of assay [8] is 786-0 renal.
Assay [9] concerns COLO 205 colon.
Assay [10] has as its system DU-145 prostate.
Assay [11] has as its system K-562 leukemia.
Assay [12] concerns MALME-3M melanoma.
For assay [13], the system named is MDA-MB-231 breast.
Assay [14] concerns RXF 393 renal.
The test system of assay [15] is SF-268 CNS.
The subject of assay [16] is SF-295 CNS.
Assay [17] concerns SF-539 CNS.
The test system of assay [18] is UACC-257 melanoma.
Assay [19] has as its system M14 melanoma.

For `COc1ccc(-c2cc(-c3ccc(Cl)cc3)nc(SCCCC(=O)NO)n2)cc1OC`, the growth in [1] is -8.91% (active); in [2] it was -5.3% (active); in [3], 2.14% (active); in assay [4], -17.7% (active); in assay [5], -0.324% (active); in assay [6], -5.35% (active). In addition, the growth in [7] is 8.3% (active); in assay [8], 4.57% (active); in assay [9] it was 6.86% (active); in assay [10] it was 14.2%; in [11], 3.01% (active); in assay [12], 6.86% (active). Also, the growth was 6.55% (active) in assay [13]; -38.2% (active) in assay [14]; 8.6% (active) in assay [15]; -32.6% (active) in [16]; -35.7% (active) in [17]; 16.1% in assay [18]. Also, the growth in assay [19] is -40.2% (active).

On to `COc1cc2cc(Oc3ccc(NC(=O)Nc4ccc(Cl)c(C(F)(F)F)c4)cc3)c(C)nc2cc1OC`, for which the growth was 3.46% (active) in [1]; 4.49% (active) in assay [2]; -50.9% (active) in assay [3]; -19.8% (active) in [4]; -22.3% (active) in assay [5]; -43.6% (active) in [6]. The growth in assay [7] was -17.2% (active); in [8] it was -21.1% (active); in [9], -49.5% (active); in assay [10] it was 12.7%; in [11], -9.54% (active); in assay [12] it was -23% (active). For the same compound, the growth in assay [13] is -50.6% (active); in [14], -33.4% (active); in assay [15] it was -10.2% (active); in assay [16] it was -70.9% (active); in [17] it was -36.2% (active); in assay [18] it was -12.5% (active). Further, the growth in assay [19] is -73.6% (active).

Regarding `COc1ccc2cc(-c3nc4ccccc4s3)c(Cl)nc2c1OC`, the growth in assay [1] is 84.4%; in assay [2], 93.9%; in assay [3] it was 90.7%; in [4] it was 98.4%; in assay [5], 85.3%; in assay [6] it was 101%. Moreover, the growth in assay [7] was 110%; in assay [8], 119%; in assay [9], 98%; in [10], 113%; in assay [11], 92.3%; in assay [12], 109%. Further, the growth in [13] is 87.3%; in [14] it was 104%; in assay [15] it was 93.3%; in assay [16], 108%; in [17], 99%; in assay [18] it was 109%. Also, the growth in assay [19] is 102%.

Take `COc1cccc(-c2nc3sccn3c2-c2cccc(S(C)(=O)=O)c2)c1`: the growth in assay [1] is 85.4%; in [2], 90.1%; in assay [3], 105%; in assay [4], 106%; in assay [5], 87.3%; in [6], 102%. Besides, the growth in assay [7] is 102%; in assay [8], 100%; in assay [9] it was 114%; in assay [10], 110%; in [11], 95.5%; in assay [12] it was 129%. Moreover, the growth was 93.4% in [13]; 84.1% in assay [14]; 100% in assay [15]; 94.4% in [16]; 94.3% in assay [17]; 115% in [18]. Moreover, in assay [19], the growth is 119%.

Turning to `O=C(/C=C/C=C/c1c(C2CC2)nc2ccccc2c1-c1ccc(F)cc1)c1cccs1`, the growth in [1] is 20.7%; in [2], -53.6% (active); in assay [3], 24.2%; in assay [4], -7.38% (active); in assay [5], 9.27% (active); in [6], 2.39% (active). The growth in [7] is 20.6%; in assay [8], 19.6%; in assay [9] it was -55% (active); in assay [10], 20.4%; in [11], 5.43% (active); in assay [12], -35.1% (active). The growth in assay [13] is 25.1%; in [14], -54.2% (active); in assay [15], 43.4%; in assay [16] it was 18.3%; in assay [17], -32.8% (active); in assay [18], -35.4% (active). Also, in assay [19], the growth is 3.19% (active).

As to `O=C(Nc1ccc(F)cc1)c1cc2ccccc2cc1O`, the growth in assay [1] is 61.8%; in [2], 74.2%; in [3] it was 78.7%; in assay [4], 80.5%; in assay [5] it was 2.82% (active); in assay [6], 56.5%. The growth in assay [7] was 75.8%; in [8] it was 93.5%; in [9], 95.5%; in assay [10] it was 85.7%; in [11], 45.6%; in [12], 72%. In addition, the growth in assay [13] is 66.7%; in [14], 94.6%; in [15] it was 87.3%; in [16] it was 90.7%; in [17], 84%; in [18] it was 58.1%. For the same compound, the growth in [19] is 88.4%.

Regarding `O=C(CCl)Nc1ccc(Cc2ccc(NC(=O)CCl)cc2)cc1`, the growth in assay [1] was -10.4% (active); in assay [2], -16.2% (active); in [3], 33.2%; in [4] it was -29.3% (active); in assay [5] it was 46.3%; in assay [6], -81% (active). Besides, the growth in assay [7] is 25.3%; in assay [8], -20.2% (active); in [9], -56.1% (active); in [10] it was 32.3%; in assay [11] it was 0.772% (active); in assay [12] it was -67.5% (active). Besides, the growth in assay [13] is -15.8% (active); in [14] it was -50.7% (active); in assay [15] it was 10.1%; in assay [16], 70.1%; in assay [17], -87.7% (active); in assay [18], 16.3%. For the same compound, the growth in assay [19] was -35.3% (active).

With `COc1cc(/C=C/c2cc(/C=C/c3ccc(O)c(OC)c3)[nH]c(=O)n2)ccc1O`, the growth was 62.8% in assay [1]; 76.2% in assay [2]; 70.8% in assay [3]; 69.7% in assay [4]; 33.7% in [5]; 54.6% in assay [6]. Moreover, the growth in assay [7] was 71.7%; in [8], 82.6%; in [9] it was 51.8%; in assay [10], 80.4%; in [11], 42%; in assay [12], 53.6%. The growth is 54.2% in [13]; 23.7% in [14]; 48.2% in [15]; 92.8% in [16]; 69% in [17]; 62.5% in [18]. Besides, the growth in [19] was 75.5%.

(Values after PubChem BioAssay (NCI).)
